Data published in article PMC5540273 (PLoS ONE, 2017).

Columns and labels:
Conditions in all cases: concentration: 1 μM, replicates: in singlicate; n = 1
MEK2 = test system: T1, MEK2
T1 construct: gene MAP2K2

MEK3 = test system: T2, MEK3
T2 construct: gene MAP2K3

MEK4 = test system: T3, MEK4
T3 construct: gene MAP2K4

MEK5 = test system: T4, MEK5
T4 construct: gene MAP2K5

MEK6 = test system: T5, MEK6
T5 construct: gene MAP2K6

MELK = test system: MELK
MERTK = test system: MERTK
MET = test system: MET
MINK = test system: T6, MINK
T6 construct: gene MINK1

MKK7 = test system: MKK7
MKNK1 = test system: MKNK1
MKNK2 = test system: MKNK2
MLCK = test system: T7, MLCK
T7 construct: gene MYLK3

MLK1 = test system: T8, MLK1
T8 construct: gene MAP3K9

MLK2 = test system: MLK2
MLK3 = test system: MLK3
MRCKA = test system: MRCKA
MRCKB = test system: T9, MRCKB
T9 construct: gene CDC42BPB

MST1R = test system: MST1R
MST1 = test system: T10, MST1
T10 construct: gene STK4
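Note: KINOMEscan kinase panel screen.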

Structure (SMILES) | %Inh (MEK2) [%] | %Inh (MEK3) [%] | %Inh (MEK4) [%] | %Inh (MEK5) [%] | %Inh (MEK6) [%] | %Inh (MELK) [%] | %Inh (MERTK) [%] | %Inh (MET) [%] | %Inh (MINK) [%] | %Inh (MKK7) [%] | %Inh (MKNK1) [%] | %Inh (MKNK2) [%] | %Inh (MLCK) [%] | %Inh (MLK1) [%] | %Inh (MLK2) [%] | %Inh (MLK3) [%] | %Inh (MRCKA) [%] | %Inh (MRCKB) [%] | %Inh (MST1R) [%] | %Inh (MST1) [%]
CCn1c(-c2ccccn2)nc2cnccc21 [SB-736398] | 0 | 0 | 19 | 12 | 100 | 22 | 0 | 15 | 0 | 0 | 26 | 24 | 0 | 12 | 0 | 7 | 14 | 0 | 47 | 29
Cc1ccc(NC(=O)Nc2cc(C(C)(C)C)nn2-c2ccccc2)cc1 [GSK1014915] | 0 | 0 | 12 | 2 | 0 | 26 | 15 | 0 | 0 | 0 | 28 | 91.9 | 2 | 0 | 0 | 12 | 23 | 8 | 41 | 52
CC1=C(C(=O)Nc2cc3cn[nH]c3cc2F)C(c2ccc(C(F)(F)F)cc2)CC(=O)N1 (centres unmarked) [GSK429286] | 0 | 23 | 15 | 8 | 0 | 0 | 13 | 0 | 0 | 48 | 0 | 19 | 17 | 0 | 0 | 0 | 1 | 23 | 36 | 0
Cc1ccccc1-n1cnc2c(N)ncnc21 [SKF-97510] | 0 | 0 | 0 | 0 | 20 | 0 | 7 | 0 | 0 | 0 | 0 | 0 | 0 | 0 | 0 | 1 | 0 | 0 | 0 | 0
COC(=O)c1c(-c2ccccc2)c2cc(C(=O)O)ccc2c(=O)n1Cc1ccccc1 | 10 | 7 | 0 | 4 | 0 | 0 | 0 | 0 | 0 | 0 | 0 | 0 | 0 | 41 | 14 | 0 | 0 | 0 | 19 | 0
Cc1cccc(-c2nc(Nc3cccc(C(N)=O)c3)c3ccccc3n2)n1 [GW876019] | 27 | 14 | 0 | 20 | 0 | 24 | 11 | 19 | 5 | 0 | 0 | 0 | 0 | 4 | 0 | 0 | 38 | 32 | 0 | 31
CN1C(=O)C(Nc2ccc(Cl)c(C(=O)O)c2)=C(c2ccc(Cl)cc2)C1=O [SB-404290] | 21 | 3 | 26 | 0 | 0 | 4 | 11 | 0 | 10 | 0 | 0 | 10 | 0 | 0 | 0 | 4 | 13 | 0 | 19 | 12
Nc1nc(-c2nccs2)c(-c2ccnc3ccccc23)s1 [GW693542] | 0 | 0 | 36 | 45 | 0 | 56 | 22 | 2 | 51 | 0 | 11 | 6 | 0 | 6 | 0 | 0 | 12 | 0 | 33 | 2
O=C(Nc1n[nH]c2cc(-c3cccc(F)c3F)ccc12)C1CC1 [SB-733894] | 11 | 15 | 1 | 45 | 20 | 0 | 0 | 0 | 58 | 0 | 0 | 20 | 18 | 0 | 0 | 4 | 6 | 17 | 6 | 0
Fc1cccc(COc2nnc(-c3ccc4c(c3)CCO4)o2)c1 | 4 | 0 | 0 | 9 | 0 | 19 | 0 | 0 | 1 | 13 | 0 | 0 | 7 | 0 | 19 | 0 | 0 | 1 | 10 | 0
